Measured values taken from PubChem BioAssay (Tox21).
Records with an inconclusive call do not appear. Activity calls are given as the source filed them. The call rests on the fitted dose curve; in most records, active means well fitted activation curve with a large enough effect in the signal ratio in the repeat runs (not every such curve was filed as active); inconclusive means weak or mixed curves; inactive means flat fitted curve, though single readings scatter; the % refers to the signal ratio.

Assay: qHTS assay to identify small molecule agonists of the hypoxia (HIF-1) signaling pathway (AID 1224846)
Settings: HRE-bla ME-180 cells, beta-lactamase ratio, 17 h; series mostly up to 76.8 µM
From the text: U.S. Tox21 Program National Center for Advancing Translational Sciences [NCATS] NIH Chemical Genomics Center [NCGC] U.S. Environmental Protection Agency [EPA] National Institutes of Environmental Health Sciences [NIEHS] National Toxicology Program [NTP] U.S. Food and Drug Administration [FDA] Tox21 Assay Overview: Hypoxia-inducible factor-1 (HIF-1) is the major hypoxia-regulated transcription factor that controls cellular responses to low oxygen concentration. HIF-1 is composed of two subunits: hypoxia responsive HIF-1-alpha and constitutively expressed HIF-1-beta, which is also known as aryl hydrocarbon receptor nuclear translocator. During hypoxic conditions, HIF-1-alpha heterodimerizes with HIF-1-beta and translocates into the nucleus where the HIF-1 complex binds to the hypoxia-response element (HRE) and activates expression of target genes such as VEGF (vascular endothelial growth factor). The HIF-1 pathway is essential to normal growth and development, and is involved in the pathophysiology of cancer, inflammation, and ischemia. Using a beta-lactamase reporter-gene under control of the hypoxia response element, a cell-based assay [CellSensor(TM) HRE-bla ME-180 from Life Technologies, Carlsbad, CA] was used to measure hypoxia-induced signaling. Tox21 10K library compounds were measured for their ability to induce the reporter gene activity.
Tox21 Assay Protocol Summary: HRE-bla ME-180 cells were dispensed at 2,000 cells per well in 6 uL of assay medium containing 0.5% dialyzed FBS into black wall/clear-bottom 1536-well plates using a Multidrop Combi (Thermo Scientific, Waltham, MA) dispenser. After the assay plates were incubated at 37C and 5% CO2 for 5 hrs, 23 nL of compounds dissolved in DMSO, positive controls or DMSO only was transferred to each well of the assay plate using a Pintool station (Kalypsys, San Diego, CA). The assay plates were incubated at 37C and 5% CO2 for 17 hrs. One uL of LiveBLAzerTM B/G FRET substrate (CCF4-AM) (Life Technologies) was added to each well using a Flying Reagent Dispenser (Aurora Discovery, San Diego, CA).
On the % scale 0 is the no-effect control and ±100 the full control effect.

Row | SMILES | outcome | activation
1 | Cc1ccccc1C#N | inactive | 
2 | O=c1c(O)c(O)c1=O | inactive | 
3 | COC(=O)c1c(C)cc(O)c(C)c1O | inactive | 
4 | N#Cc1cc(NC(=O)C(=O)O)c(Cl)c(NC(=O)C(=O)O)c1 | inactive | 
5 | CO/N=C(\C(=O)O)c1csc(NC(=O)CCl)n1 | inactive | 
6 | CCCCS | inactive | 
7 | CCCCCCCCCCCC(C)=O | inactive | 
8 | Cc1cc2c(cc1CC(=O)c1sccc1S(=O)(=O)Nc1onc(C)c1Cl)OCO2 | inactive | 
9 | CCCCCCCCCCCBr | inactive | 
10 | CCCc1ccc(O)c(OC)c1 | inactive | 
11 | COCc1nnc(-c2ccc[n+]([O-])c2)n1-c1c(Cl)c(Cl)cc2[nH]c(=O)c(=O)[nH]c12 | inactive | 
12 | N#Cc1ccccc1C#N | inactive | 
13 | c1coc(Cn2cccc2)c1 | inactive | 
14 | Cc1ccc(NC(N)=O)cc1 | inactive | 
15 | NNC(=O)CCCCC(=O)NN | inactive | 
16 | CCCCCCCCCCCCCCCC(=O)OC |  | 0.217% [at 15.8 µM] (inactive)
17 | Cc1ccc2ccccc2n1 | inactive | 
18 | CCOC(=O)COc1ccc2c(C)c(CCN(CC)CC)c(=O)oc2c1Cl | inactive | 
19 | CCCCCCCCCCCCCCBr | inactive | 
20 | O=C1CC2(CCCC2)CC(=O)N1CCNCC1COc2ccccc2O1 (stereo not given) | inactive | 

Row | SMILES | outcome | activation
21 | C/C=C(\C)C(=O)OC/C=C(\C)CCC=C(C)C | inactive | 
22 | CC(C)C(=O)Nc1cccc(C2CN3CCSC3=N2)c1 (stereo not given) | inactive | 
23 | O=c1[nH]c(=O)c2cn[nH]c2[nH]1 | inactive | 
24 | Cc1ccc(Br)cc1 | inactive | 
25 | Nc1nc(Cl)cc(Cl)n1 | inactive | 
26 | CCN1CCN(C(=O)N[C@@H](C(=O)N[C@@H]2C(=O)N3C(C(=O)O)=C(CSc4nnnn4C)CS[C@H]23)c2ccc(O)cc2)C(=O)C1=O | inactive | 
27 | C=CCOC(=O)CCCCCCCC | inactive | 
28 | CCC(C)SSC(C)CC (stereo not given) | inactive | 
29 | Cc1cc(O)c(Cl)cc1C | inactive | 
30 | N#CC1(N)CCCCC1 | inactive | 
31 | CCCC(=O)CC | inactive | 
32 | CC(CN1CC(=O)NC(=O)C1)N1CC(=O)NC(=O)C1 (stereo not given) | inactive | 
33 | COCCCOc1cc(C[C@@H](C[C@H](N)[C@@H](O)C[C@H](C(=O)NCC(C)(C)C(N)=O)C(C)C)C(C)C)ccc1OC | inactive | 
34 | CCCCN=C(N)N=C(N)N | inactive | 
35 | O=C(O)P(=O)(O)O | inactive | 
36 | COC(=O)C(c1ccccc1Cl)N1CCc2sccc2C1 (stereo not given) | inactive | 
37 | CC/C=C/CCCCCCCCCCOC(C)=O | inactive | 
38 | CC(C)(C)C(=O)CCc1ccc(Cl)cc1 | inactive | 
39 | CCCc1ncc(C(=O)O)s1 | inactive | 
40 | CC(C)CC(O)Cc1ccccc1 (stereo not given) | inactive | 
